Compound activity as filed in PubChem BioAssay.
Gli-Sufu block = blocks Gli-Sufu signaling in a luciferase reporter; Sufu-KO-LIGHT fibroblasts, Gli luciferase reporter luminescence; inhibition, % at 5 µM; 0.74% of 340,000 active;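 active = inhibition above about 55%, limit read from the data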;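 also: 0% = DMSO-treated cells and 100% = wells with medium but no cells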
CSC inhib = blocks cancer stem cells; cancer stem cell-like cells viability, luminescence; 1.1% of 300,000 active; inhibition, % at 7.5 µM; in the data active = inhibition above about 75%; tested in HMLE shEcad cells
Mdm2 MdmX PPI = human Mdm2/MdmX binding inhibition | O15151+Q00987 | SaOS-2 split-luciferase Mdm2/MdmX complementation, luminescence | inhibition, % at 8 µM | 3% of 330,000 active | AID 485346;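 active = inhibition of at least 50% at 8 µM in the primary screen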
Beta cell apopt = blocks beta cell apoptosis. INS-1E cytokine-induced death, ATP luminescence, 48 h; percent of positive-control rescue, neutral wells zero. protection from apoptosis, % (test concentration not listed). 0.8% of 300,000 active. AID 435005;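 active = Every replicate reaches about 75%, or at least half do and their mean reaches it too, limit read from the data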;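 also: 0% = cytokine-treated negative control wells and 100% = positive control rescue; higher means more ATP so stronger rescue from cytokine killing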
NR3A LBD binder = modulates the human NR3A ligand-binding domain; NR3A LBD differential scanning fluorimetry, Tm shift; 0% = protein alone, 100% = glycine-bound protein; Tm shift relative to glycine control, % at 25 µM; 2.5% of 340,000 active; AID 1259313;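 active = melting temperature shift of at least 10% of the positive control shift, at one fixed dose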
MPTP inh = inhibitors of mitochondrial permeability transition pore | isolated mouse mitochondria, Ca2+ swelling absorbance, 30 min | inhibition, % at 10 µM | 1.4% of 360,000 active;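 active = inhibition of 50% or more, scaled per plate between neutral and stimulator controls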;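 also: 0% = DMSO wells given calcium and 100% = 1 mM EGTA wells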
Numbers without * were called inactive; ? = inconclusive; . = no result shown. Shown are actives, neighbours in structure and some others; about 6.6% of the full set was active somewhere.

SMILES	Gli-Sufu block	CSC inhib	Mdm2 MdmX PPI	Beta cell apopt	NR3A LBD binder	MPTP inh
COc1ccc(OC)c(C(=O)c2ccc(C(=O)c3cc(OC)ccc3OC)cc2)c1	-1	-5	19	9	20*	1
O=C(N/N=C/c1cc([N+](=O)[O-])ccc1O)c1cccc2cc[nH]c12	8	88*	48	100*	2	13
Oc1ccc(-c2nccc(-c3ccc(Cl)cc3)n2)cc1	-37	-8	-60	.	57*	0
Cc1cccc(NC(=O)Nc2ccc(Cl)c(Cl)c2)n1	-90	12	3	9	3	12
CN1/C(=C/C(=O)c2ccc(Cl)cc2)Sc2cc3c(cc21)OCO3	-37	-1	-51	-7	16*	6
Cc1c(-c2ccc(F)cc2)[n+](=O)c2c(n1[O-])CCCCC2	6	-7	12	-4	0	-2
O=C(Nc1ccccc1)Nc1ccc(Nc2ccccc2)cc1	-16	26	-35	-2	29*	16
Cc1c(N(C)C(=O)c2ccc3c(c2)OCO3)c(=O)n(-c2ccccc2)n1C	4	-2	-18	2	0	0
Cc1csc(SCC(=O)Nc2nc(-c3ccccc3)cs2)n1	-13	-12	-19	-10	-7	0
Cc1c(C)n(C)c2ccc(C(=O)NCCN3CCOCC3)cc12	5	-5	-3	-2	1	-1
O=C(COc1ccc(Cl)cc1)Nc1ccccc1C(=O)NCc1cccnc1	2	0	12	-6	-9	0
COc1ccc(-c2cnnc(N/N=C/c3ccc(-c4ccc([N+](=O)[O-])cc4)o3)n2)cc1	21	.	.	.	19*	0
O=C(N/N=C/c1cc(Br)cs1)c1ccc2c(c1)OCCO2	-92	?	3	5	-1	0
COc1cccc2cc(C(=O)CC3(O)C(=O)N(Cc4ccccc4)c4ccccc43)c(=O)oc12 (stereo unspecified)	-7	-14	26	-3	15*	5
CC(C)[C@@H](C(=O)NC1CCN(Cc2ccccc2)CC1)N1C(=O)N2CCc3c([nH]c4ccccc34)[C@@]2(C)C1=O	-2	9	30	1	37*	-2
CC1CCCN(C(=S)SCC(=O)O)C1 (stereo unspecified)	-6	-1	5	-7	1	0
O=C(Nc1ccc2c(c1)OCO2)c1cc(C2CC2)on1	-82	98*	-66	7	-1	-1
Cc1nc(N)nc(N)c1Oc1ccc(Cl)cc1	7	.	.	.	1	3
CC(C)(C)OC(=O)N1CCOCCOCCN(C(=O)OC(C)(C)C)CCOCCOCC1	10	7	-10	4	705*	2
COc1ccccc1NS(=O)(=O)c1cc(C(=O)NCC(C)(C)N2CCOCC2)ccc1C	8	-5	2	-1	-2	-1
CCOC(=O)C1CCCN(c2ncnc3c2cnn3-c2ccc(OC)cc2)C1 (stereo unspecified)	-9	10	-7	-2	-1	2
Cc1ccc(-c2nc(C=Nc3ccc(O)cc3)c(O)o2)cc1	24	.	.	.	11*	0
Cn1c(=O)c2c(nc(SCC(=O)N3CCc4ccccc4C3)n2C)n(C)c1=O	-1	-10	14	-4	1	0
COc1cc2c(cc1NC(=O)c1ccncc1)oc1ccccc12	-2	-13	-41	1	22*	-1
C/C(=N/Nc1ccc([N+](=O)[O-])cc1)c1c[nH]c2ccccc12	-14	51	-28	8	29*	5
SMILES	Gli-Sufu block	CSC inhib	Mdm2 MdmX PPI	Beta cell apopt	NR3A LBD binder	MPTP inh
O=C(Nc1ccc2oc(=O)ccc2c1)c1ccccc1[N+](=O)[O-]	0	-19	-4	-3	-1	-2
Cc1cc(C)n2nc(CNS(=O)(=O)c3cccc([N+](=O)[O-])c3)nc2n1	-6	-12	5	4	1	0
CCC1=Nc2cc(C(=O)NCC3CCCO3)ccc2Sc2ccc(Br)cc21 (stereo unspecified)	-5	49	43	20	-2	1
CC(=O)NC(c1ccc(Cl)cc1)c1ccc2cccnc2c1O (stereo unspecified)	80*	.	.	.	-4	-1
C=CCc1ccccc1OCC(=O)OCCNC(=O)c1cccnc1	14	13	-24	.	20*	0
O=C(CSC(=S)N1CCCC1)NCC(=O)Nc1ccccc1Br	-16	.	13	1	-3	0
